Holding throughout (assay): DAPPL (digital affinity profiling via proximity ligation, sequencing); 10 mM Tris-HCl pH 7.5, 50 mM NaCl, 1 mM DTT, 4% glycerol, room temperature, 30 min; GST-TFs on glutathione beads, 16-mer random dsDNA library, 0.1% formaldehyde crosslink after washing; high values mean tight binding
Settings in all cases: protein: recombinant; tags: N-terminal GST; dsDNA, one strand shown

The target in one experiment is T1, ETV2 (Homo sapiens, UniProt O00321 1-342).
T1 sequence: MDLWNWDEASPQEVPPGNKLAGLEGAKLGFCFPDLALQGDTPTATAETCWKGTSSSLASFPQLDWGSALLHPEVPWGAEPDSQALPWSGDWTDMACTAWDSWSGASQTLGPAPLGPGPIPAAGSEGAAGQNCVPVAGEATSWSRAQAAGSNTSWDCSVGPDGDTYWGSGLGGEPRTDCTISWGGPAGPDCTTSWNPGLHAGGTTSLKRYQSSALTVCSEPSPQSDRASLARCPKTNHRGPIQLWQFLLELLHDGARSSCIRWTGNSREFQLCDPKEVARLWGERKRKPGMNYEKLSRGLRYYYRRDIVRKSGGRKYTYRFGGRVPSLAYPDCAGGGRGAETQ
In a few lines:
(§1)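 Binding signal is each hexamer's read frequency for a factor divided by its frequency in the tag-only sample. The factors were GST-fused human transcription factors from yeast, captured on glutathione beads, DNA-barcoded and pooled with that sample. Pools were incubated with 200 nmole of a random double-stranded 16-mer DNA library in Tris/NaCl/DTT/glycerol buffer at room temperature for 30 min, then washed, crosslinked with 0.1% formaldehyde, proximity-ligated with BsaI/T4 ligase (1 h, 37 °C), PCR-amplified and sequenced on an Illumina NextSeq500.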

In another experiment the target is T2, ELF3 (Homo sapiens, UniProt P78545 1-371).
T2 sequence: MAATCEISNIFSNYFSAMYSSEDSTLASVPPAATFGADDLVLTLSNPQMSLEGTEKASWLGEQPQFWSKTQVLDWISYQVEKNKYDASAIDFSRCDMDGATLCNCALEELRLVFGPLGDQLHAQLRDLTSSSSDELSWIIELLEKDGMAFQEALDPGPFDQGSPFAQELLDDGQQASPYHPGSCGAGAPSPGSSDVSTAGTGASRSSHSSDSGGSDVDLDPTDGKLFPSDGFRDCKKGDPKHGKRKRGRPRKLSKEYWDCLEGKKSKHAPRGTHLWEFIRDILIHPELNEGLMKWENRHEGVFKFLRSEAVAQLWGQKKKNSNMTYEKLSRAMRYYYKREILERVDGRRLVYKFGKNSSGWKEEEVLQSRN
In a few lines: as §1

The next experiment concerns the target T3, FEV (Homo sapiens, UniProt Q99581 1-238).
T3 sequence: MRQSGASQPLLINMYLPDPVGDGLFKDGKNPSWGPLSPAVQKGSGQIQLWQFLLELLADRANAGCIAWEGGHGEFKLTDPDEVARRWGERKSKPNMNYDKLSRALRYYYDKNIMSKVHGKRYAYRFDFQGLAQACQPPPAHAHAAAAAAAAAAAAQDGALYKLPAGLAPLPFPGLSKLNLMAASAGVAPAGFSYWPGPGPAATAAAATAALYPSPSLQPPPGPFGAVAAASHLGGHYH
In a few lines:
as §1

The next experiment deals with CRX (Homo sapiens, UniProt O43186 1-299). The method, boiled down:
as §1

The next experiment has as its target SPI1 (Homo sapiens, UniProt P17947 1-270). The method, boiled down: as §1
Another experiment addresses ETV1 (Homo sapiens, UniProt P50549 1-477). In a few lines: as §1
The target in a further experiment is T4, GABPA (Homo sapiens, UniProt Q06546 1-454).
T4 sequence: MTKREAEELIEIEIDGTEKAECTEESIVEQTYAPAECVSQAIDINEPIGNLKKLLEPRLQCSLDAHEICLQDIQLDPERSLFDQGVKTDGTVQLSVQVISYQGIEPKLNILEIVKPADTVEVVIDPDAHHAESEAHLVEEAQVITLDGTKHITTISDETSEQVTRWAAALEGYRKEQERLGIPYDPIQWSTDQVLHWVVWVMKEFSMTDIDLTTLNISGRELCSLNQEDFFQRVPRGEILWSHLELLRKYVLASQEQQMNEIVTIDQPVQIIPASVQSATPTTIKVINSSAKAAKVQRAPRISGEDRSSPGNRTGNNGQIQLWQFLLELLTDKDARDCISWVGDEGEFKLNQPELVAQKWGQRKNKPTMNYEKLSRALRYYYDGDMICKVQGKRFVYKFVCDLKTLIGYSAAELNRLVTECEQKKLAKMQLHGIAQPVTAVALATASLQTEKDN
The method, boiled down: as §1

The target in the next experiment is T5, ELK3 (Homo sapiens, UniProt P41970 1-407).
T5 sequence: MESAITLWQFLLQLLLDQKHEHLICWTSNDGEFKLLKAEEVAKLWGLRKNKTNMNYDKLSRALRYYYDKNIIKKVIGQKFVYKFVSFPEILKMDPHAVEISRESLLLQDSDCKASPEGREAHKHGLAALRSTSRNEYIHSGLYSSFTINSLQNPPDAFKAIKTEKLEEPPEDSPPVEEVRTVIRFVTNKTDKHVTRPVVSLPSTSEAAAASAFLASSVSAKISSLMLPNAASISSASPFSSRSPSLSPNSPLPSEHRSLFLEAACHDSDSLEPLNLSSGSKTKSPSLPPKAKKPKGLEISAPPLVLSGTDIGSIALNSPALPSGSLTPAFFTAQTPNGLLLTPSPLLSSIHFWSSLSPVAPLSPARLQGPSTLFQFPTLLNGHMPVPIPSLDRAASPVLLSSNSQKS
In a few lines: as §1

The next experiment concerns the target T6, ETV7 (Homo sapiens, UniProt Q9Y603 1-341).
T6 sequence: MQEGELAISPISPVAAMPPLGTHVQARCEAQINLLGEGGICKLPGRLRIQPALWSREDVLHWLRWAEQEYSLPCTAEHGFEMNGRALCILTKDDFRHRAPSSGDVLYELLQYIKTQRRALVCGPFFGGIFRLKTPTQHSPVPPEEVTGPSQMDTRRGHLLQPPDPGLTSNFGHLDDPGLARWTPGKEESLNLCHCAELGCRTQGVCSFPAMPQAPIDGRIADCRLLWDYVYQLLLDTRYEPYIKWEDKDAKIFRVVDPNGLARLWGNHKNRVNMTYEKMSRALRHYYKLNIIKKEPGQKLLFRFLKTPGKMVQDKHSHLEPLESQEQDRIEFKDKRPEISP
In a few lines: as §1

In another experiment the target is T7, EHF (Homo sapiens, UniProt Q9NZC4 1-300).
T7 sequence: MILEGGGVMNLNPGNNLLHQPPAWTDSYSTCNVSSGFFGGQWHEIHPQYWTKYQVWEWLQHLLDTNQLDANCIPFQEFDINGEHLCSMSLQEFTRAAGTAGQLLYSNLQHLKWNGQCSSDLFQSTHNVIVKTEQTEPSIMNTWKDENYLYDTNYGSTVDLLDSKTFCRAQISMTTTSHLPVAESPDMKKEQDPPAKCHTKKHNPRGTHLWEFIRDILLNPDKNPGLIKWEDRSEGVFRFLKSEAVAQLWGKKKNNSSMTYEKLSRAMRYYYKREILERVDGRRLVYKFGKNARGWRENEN
The method, boiled down:
as §1

The next experiment deals with T8, SPDEF (Homo sapiens, UniProt O95238 1-335).
T8 sequence: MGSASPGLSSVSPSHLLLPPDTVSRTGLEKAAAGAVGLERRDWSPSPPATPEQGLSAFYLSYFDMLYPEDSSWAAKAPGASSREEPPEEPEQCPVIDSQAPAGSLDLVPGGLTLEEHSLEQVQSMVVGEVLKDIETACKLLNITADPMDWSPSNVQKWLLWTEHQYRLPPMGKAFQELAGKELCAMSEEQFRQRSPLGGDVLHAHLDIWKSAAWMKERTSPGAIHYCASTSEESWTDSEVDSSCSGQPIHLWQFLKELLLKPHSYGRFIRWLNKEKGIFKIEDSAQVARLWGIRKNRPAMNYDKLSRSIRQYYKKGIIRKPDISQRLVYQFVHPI
In a few lines: as §1

The target of a further experiment is SPIB (Homo sapiens, UniProt Q01892 1-262). In a few lines:
as §1

Chain of CRX (O43186 whole entry): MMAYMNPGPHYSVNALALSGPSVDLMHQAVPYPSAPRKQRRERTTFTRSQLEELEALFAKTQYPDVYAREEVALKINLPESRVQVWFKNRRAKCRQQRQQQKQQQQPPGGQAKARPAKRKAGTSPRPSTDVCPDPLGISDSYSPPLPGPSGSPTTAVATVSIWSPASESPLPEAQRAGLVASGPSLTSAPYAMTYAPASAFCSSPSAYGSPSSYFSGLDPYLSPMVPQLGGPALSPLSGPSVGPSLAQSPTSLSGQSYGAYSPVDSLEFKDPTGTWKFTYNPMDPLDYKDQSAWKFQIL
Chain of ETV1 (P50549 whole entry): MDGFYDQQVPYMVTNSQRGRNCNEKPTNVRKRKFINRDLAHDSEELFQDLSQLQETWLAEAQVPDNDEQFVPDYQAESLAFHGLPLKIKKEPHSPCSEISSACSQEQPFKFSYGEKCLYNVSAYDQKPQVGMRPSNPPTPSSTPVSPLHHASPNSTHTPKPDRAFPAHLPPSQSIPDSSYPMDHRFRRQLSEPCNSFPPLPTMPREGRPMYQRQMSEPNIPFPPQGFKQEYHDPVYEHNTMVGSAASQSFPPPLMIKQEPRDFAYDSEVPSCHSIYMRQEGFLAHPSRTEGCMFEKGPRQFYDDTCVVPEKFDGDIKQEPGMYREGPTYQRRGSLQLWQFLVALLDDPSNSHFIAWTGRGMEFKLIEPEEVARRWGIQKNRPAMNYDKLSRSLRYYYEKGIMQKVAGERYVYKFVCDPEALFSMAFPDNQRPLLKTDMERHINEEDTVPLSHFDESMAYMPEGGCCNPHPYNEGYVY
Chain of SPIB (Q01892 whole entry): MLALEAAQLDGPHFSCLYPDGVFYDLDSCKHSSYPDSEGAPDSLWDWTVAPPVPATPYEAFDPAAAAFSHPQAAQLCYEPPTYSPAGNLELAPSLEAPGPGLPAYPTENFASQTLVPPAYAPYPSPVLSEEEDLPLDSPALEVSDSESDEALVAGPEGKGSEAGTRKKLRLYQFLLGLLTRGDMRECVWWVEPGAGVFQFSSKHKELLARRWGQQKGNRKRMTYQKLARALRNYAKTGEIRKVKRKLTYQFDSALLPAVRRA

Regarding GTATCG, the binding signal was 1.09 fold enrichment (6-mer frequency, TF over GST control) in the experiment with ETV2 and 1.13 fold enrichment (6-mer frequency, TF over GST control) with ELF3.

GTTCAG: the binding signal with ETV2 was 1.01 fold enrichment (6-mer frequency, TF over GST control).

Consider AGCCCA, for which the binding signal with FEV was 1.01 fold enrichment (6-mer frequency, TF over GST control); with ETV2, 1.04 fold enrichment (6-mer frequency, TF over GST control); with ELF3, 1.04 fold enrichment (6-mer frequency, TF over GST control); with CRX, 1.05 fold enrichment (6-mer frequency, TF over GST control).

For GCGACG, the binding signal in the experiment with ETV2 was 1.15 fold enrichment (6-mer frequency, TF over GST control).

Turning to ACCCGT, the binding signal with ETV2 is 1 fold enrichment (6-mer frequency, TF over GST control).

GTAGCC: the binding signal with SPI1 is 1.03 fold enrichment (6-mer frequency, TF over GST control); with ELF3, 1.06 fold enrichment (6-mer frequency, TF over GST control); with ETV1, 1 fold enrichment (6-mer frequency, TF over GST control).

With AGCAAG, the binding signal with ETV2 is 1.02 fold enrichment (6-mer frequency, TF over GST control).

As for GATAAC, the binding signal in the experiment with ETV2 was 1.08 fold enrichment (6-mer frequency, TF over GST control); with CRX, 1.13 fold enrichment (6-mer frequency, TF over GST control).

For the sequence GGCATA, the binding signal with ETV2 is 1.05 fold enrichment (6-mer frequency, TF over GST control).

For the sequence AGGCCT, the binding signal with GABPA was 1.08 fold enrichment (6-mer frequency, TF over GST control); in the experiment with ELK3, 1.01 fold enrichment (6-mer frequency, TF over GST control); in the experiment with ETV2, 1.01 fold enrichment (6-mer frequency, TF over GST control); in the experiment with CRX it was 1.07 fold enrichment (6-mer frequency, TF over GST control); with ETV7, 1.01 fold enrichment (6-mer frequency, TF over GST control).

With AAGGTC, the binding signal with EHF is 1.08 fold enrichment (6-mer frequency, TF over GST control); with ETV2, 1.06 fold enrichment (6-mer frequency, TF over GST control).

As to CCGTTA, the binding signal with ETV2 was 1.05 fold enrichment (6-mer frequency, TF over GST control); with ELF3, 1.01 fold enrichment (6-mer frequency, TF over GST control); in the experiment with SPDEF it was 1.04 fold enrichment (6-mer frequency, TF over GST control).

On to TGAAGG, for which the binding signal with SPIB is 1 fold enrichment (6-mer frequency, TF over GST control); in the experiment with ETV2, 1 fold enrichment (6-mer frequency, TF over GST control).

The values above are taken from PMC7862700, “An all-to-all approach to the identification of sequence-specific readers for epigenetic DNA modifications on cytosine”.
